# High-throughput results as filed in PubChem BioAssay.
# KDM4E inh: inhibitors of human JMJD2E histone demethylase | B2RXH2 | JMJD2E catalytic domain, FDH-coupled NADH fluorescence (FDH is formaldehyde dehydrogenase) | Potency, µM (highest dose often 57.1 µM), hits mostly inhibitors | 230,000 compounds, 1.6% hits | AID 2147; active = well fitted inhibition curve with a large enough effect, not every such curve was filed as active; inconclusive = small, poorly fitted or top-dose-only effect, or another doubt; inactive = no such curve, though single readings can be large or run the other way; note: nearly all actives have a fitted effect of over 50% in size
# Tau fibril FP: inhibitors of human tau fibril formation | K18 P301L tau heparin fibrillization, Alexa594 FP, 6 h | Potency, µM (highest dose often 57.7 µM), hits mostly inhibitors | 280,000 compounds, 0.39% hits; note: nearly all actives have a fitted effect of over 55% in size
# Target sequence (P10636 561-689 P618L limits assumed): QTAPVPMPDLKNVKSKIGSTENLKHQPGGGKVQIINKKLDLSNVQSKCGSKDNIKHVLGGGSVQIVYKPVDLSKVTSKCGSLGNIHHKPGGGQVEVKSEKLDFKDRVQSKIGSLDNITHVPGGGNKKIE
#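 Human tau K18 […] P301L fragment, 15 uM unlabeled plus 0.24 uM Alexa 594-labeled tau (final), with compound and 20 uM heparin in 100 mM sodium acetate pH 7; 6 hr at 37 C, then Alexa 594 FP read.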
# Tau fluor cs: counter-screen for tau fibril formation inhibitors | tau K18 P301L Alexa594 fluorescence, heparin fibrillization | 280,000 compounds, 0.93% hits | AID 1463 | Potency, µM (series often up to 57.7 µM); note: nearly all actives have a fitted effect of over 55% in size
#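 Human K18 P301L tau (15 uM unlabeled plus 0.24 uM Alexa 594-labeled, final) in 100 mM sodium acetate pH 7 was mixed with compound and 20 uM heparin and incubated 6 hr at 37 C.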
# NPSR antagonist: neuropeptide S receptor (human) antagonism, cAMP. Potency, µM (highest dose often 38.3 µM), actives largely listed as inhibitors. CHO-NPSR cells, cAMP TR-FRET, antagonist mode. 220,000 compounds, 1% hits; note: nearly all actives have a fitted effect of over 50% in size
# Target sequence (Q6W5P4 whole entry, looked up): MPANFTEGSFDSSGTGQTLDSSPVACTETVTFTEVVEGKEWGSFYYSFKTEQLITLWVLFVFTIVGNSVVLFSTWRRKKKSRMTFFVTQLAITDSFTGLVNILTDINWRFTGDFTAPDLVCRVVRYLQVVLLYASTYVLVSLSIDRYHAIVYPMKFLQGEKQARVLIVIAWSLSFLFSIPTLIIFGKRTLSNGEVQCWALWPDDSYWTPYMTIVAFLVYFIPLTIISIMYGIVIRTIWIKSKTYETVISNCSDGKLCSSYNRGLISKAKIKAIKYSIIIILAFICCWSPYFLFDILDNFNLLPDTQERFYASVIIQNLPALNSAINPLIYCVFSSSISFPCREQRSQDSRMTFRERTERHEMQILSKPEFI
# Tau fibril ThT: blocks human tau fibril formation measured by thioflavin T | P10636 | recombinant tau K18 P301L (four-repeat tau fragment), heparin-induced fibrillization, ThT fluorescence | Potency, µM (highest dose often 57.4 µM), usual class: inhibitors | 270,000 compounds, 2.1% hits | AID 1460; note: nearly all actives have a fitted effect of over 55% in size
#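 Heparin-induced (20 uM) aggregation of recombinant human K18 P301L tau, 15 uM unlabeled with 0.24 uM labeled, pH 7 acetate buffer, 6 hr at 37 C with compound. Fibrils quantified by 30 uM ThT fluorescence after 1 hr ambient incubation.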
# PNC assembly inh: perinucleolar compartment assembly inhibition. PC3M PTB-GFP, PNC prevalence imaging, 16 h; hits give low values. activity change (PNC), negative = inhibition, % at 10 µM. 140,000 compounds, 3.1% hits. AID 2417;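 active = readout at or below -70, meaning at least 70% loss of cells showing the perinucleolar compartment, a nuclear body marking cancer cells; inconclusive = readout between -30 and a set limit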
#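 Read-out is percentage of cells bearing a perinucleolar compartment, from automated 20x imaging of fixed, Hoechst-stained PC3M PTB-GFP cells. Cells were seeded 4 h, then exposed 16 h to compound (23 nl of library stock) in duplicate plates.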
# A number is an active result; n = inactive; u = inconclusive; x = no result shown; [ ] = another dose, or the depositor's remark. Hits are enriched below; roughly 5.1% of the tested compounds scored in any of these assays. Unless noted, calls come from the whole dose curve; as a rule, active = well fitted curve in the direction sought with a large enough effect; inconclusive = small, poorly fitted or top-dose-only effect, or another doubt; inactive = no such curve, though single readings can be large; an effect the other way counts as inactive or inconclusive.
SMILES,KDM4E inh,Tau fibril FP,Tau fluor cs,NPSR antagonist,Tau fibril ThT,PNC assembly inh
O=c1c2sc3ccccc3c2n(Cc2cccc(C(F)(F)F)c2)c(=O)n1-c1ccccc1,x,n,n,x,n,x
CC(C)(C)c1cc(NCCCn2ccnc2)n2ncc(-c3ccc(Cl)cc3)c2n1,u,u,u,u,u,n
COc1cc(/C=C2\C(=O)N(c3ccc(S(N)(=O)=O)cc3)N=C2C)ccc1OC(=O)c1ccco1,u,n,u,n,u,x
CC1CCN(S(=O)(=O)c2cc(C(=O)NCc3ccccc3)n(C)c2)CC1,x,n,n,x,n,x
CCCCOC(=O)c1ccc(NC(=O)Nc2ccc(OC)c(OC)c2)cc1,n,n,6.31µM[quencher],n,u,n
Cc1cccc(NC2=Nc3ccccc3N3C2=Nc2c(c(C)nn2-c2ccccc2)C3c2ccc(O)c(O)c2)c1 (stereo unspecified),u,n,u,n,n,u
O=C(Nc1ccc(Nc2ccccc2)cc1)c1ccc(Br)o1,n,u,14µM[quencher],n,8.9µM,n
COc1ccc(NC(=O)Cn2c(SCc3c(F)cccc3Cl)nc3ccncc32)cc1OC,x,n,n,x,n,x
CC1CCCN(C2=C(NS(=O)(=O)c3ccc(Cl)cc3)C(=O)c3ccccc3C2=O)C1 (stereo unspecified),n,n,n,n,u,u
O=S(=O)(NNc1nccc(C(F)(F)F)n1)c1cccc(Cl)c1Cl,n,u,n,n,22.4µM,x
CC(C)(C)c1nnc(SCC(=O)c2ccccc2)n(N)c1=O,n,n,n,n,n,-114
Cc1cccc(C)c1NC(=O)CSc1nnc(-c2ccco2)c(-c2ccco2)n1,u,u,u,n,25.1µM,n
CCn1cc(CNC(=O)c2cccc([N+](=O)[O-])c2)cn1,n,n,n,n,n,n
O=[N+]([O-])c1ccc(/C=N/Nc2nc(N3CCCC3)nc(N3CCCC3)n2)o1,u,n,n,n,17.8µM,u
O=C(N/N=C/c1ccccn1)c1cc(-c2ccccc2)nc2ccccc12,25µM,n,u,n,u,x
COC(=O)N1CCN(c2ccc(Cl)c(Cl)c2)CC1,n,n,n,n,u,-102
Clc1ccc(CSc2nnc(-c3c[nH]c4ccccc34)o2)cc1,n,u,n,u,n,u
CS(=O)(=O)NCCSCc1ccco1,n,n,n,n,u,-82
COc1ccc(-c2cc3c(=O)n(CC(=O)Nc4cc(F)ccc4F)ccn3n2)cc1OC,x,n,n,x,n,x
Cc1ccc2oc(-c3cc(NC(=O)CC(C)C)ccc3Cl)nc2c1,x,u,n,x,n,x
CN(Cc1ccccc1)c1nc(-c2ccc([N+](=O)[O-])cc2)nc2ccccc12,n,n,u,u,u,-98.2
CCCCSc1nc2c(cnn2-c2ccc(C)c(C)c2)c(=O)[nH]1,n,n,n,n,n,n
COc1cc2c3c(c1)/C(=C1/SC(NC(C)=O)=NC1=O)C(=O)N3C(C)(C)C=C2C,n,u,14µM[quencher],u,16µM,n
O=C(/C(=N/N=C/c1ccc(O)c(O)c1)c1ccccc1)c1ccccc1,u,n,13µM[quencher],n,u,u
O=C(/C=C/c1ccccc1)NC(=S)NNC(=O)c1cccnc1,u,n,n,n,n,n
SMILES,KDM4E inh,Tau fibril FP,Tau fluor cs,NPSR antagonist,Tau fibril ThT,PNC assembly inh
COc1ccccc1Nc1ncnc2c1cnn2-c1cccc(C)c1,n,n,n,n,n,n
CC(C)Cn1c(=O)c2sccc2n2c(CCCC(=O)NCC(C)c3ccccc3)nnc12 (stereo unspecified),x,n,n,x,n,x
CCN(CC)c1ccc(NC(=O)c2ccco2)cc1,n,n,n,n,u,n
Cc1ccc(S(=O)(=O)C(CNC(=O)COc2ccc(Cl)cc2)c2ccco2)cc1 (stereo unspecified),x,n,n,x,n,x
CC1Cc2cc(S(=O)(=O)NCc3ccc(Cl)cc3)ccc2N1C(=O)C1CCC1 (stereo unspecified),x,u,n,x,n,x
COc1cc(CNc2ccc(N3CCOCC3)cc2)cc(Br)c1OC,n,n,n,n,u,x
COc1ccc(-c2noc(-c3ccc(N4CCOCC4)c([N+](=O)[O-])c3)n2)cc1,x,n,n,x,n,x
COc1cccc(/C=N/NC(=O)C[n+]2ccccc2)c1O,14µM,n,n,n,u,n
C=CCOc1c(Cl)cc(CNc2ccc(C)c(Cl)c2)cc1OC,n,n,u,u,u,-92
COc1ccc(C)cc1NC(=O)Cn1cnc2sc(C)c(S(=O)(=O)N3CCOCC3)c2c1=O,n,n,n,n,n,-100.0
Cc1cc(C)cc(NS(=O)(=O)c2ccc(N3CCCCS3(=O)=O)cc2)c1,x,n,n,x,n,x
Brc1ccc(C=Nc2ccc(Nc3ccccc3)cc2)s1,n,u,11µM[quencher],n,10µM,n
CN(Cc1ccco1)c1ccnc(-c2ccoc2)n1,25µM,u,u,x,22µM,x
Cc1cc(C2=NNC(=Nc3ccc(S(=O)(=O)N4CCOCC4)cc3)SC2)c(C)n1C,8.91µM,n,n,n,u,x
Cn1nnnc1SCCCNCc1cccc(OCc2ccc(F)cc2)c1,x,n,n,x,n,x
CC1(C)CC(=O)N(c2ccccc2)C1(C)O (stereo unspecified),n,n,n,n,n,-86
c1ccc(Nc2cccc(Nc3ccccc3)c2)cc1,n,n,11.2µM[quencher],n,u,n
CCOC(=O)c1cc(-c2ccccc2)n(CC(=O)Nc2ccc(OC)c(OC)c2)c1C,n,n,n,n,n,-88.1
COc1ccccc1N1C(=N)S/C(=C\c2ccc(-c3ccccc3C(=O)O)o2)C1=O,n,n,n,n,u,n
COc1ccc(NC(=O)CCCN2C(=O)/C(=C\c3ccco3)SC2=S)cc1,n,u,u,n,16µM,n
Cc1ccc(NC(=O)Nc2ccccc2)cc1[N+](=O)[O-],n,u,u,n,u,u
O=[N+]([O-])/C(C(Cl)=C(Cl)Cl)=C(/Sc1ccccc1)N1CCCCC1,u,u,n,u,22.4µM,x
COc1cc2nc(NCCc3ccc(Cl)cc3)n3nc(-c4ccccc4)nc3c2cc1OC,x,n,n,x,n,x
COc1ccc(OCc2nnc(SC3CCOC3=O)n2-c2ccccc2)cc1 (stereo unspecified),n,n,n,n,n,u
CC(=O)N(C1=C(N2CCOCC2)C(=O)c2ccccc2C1=O)c1ccc(C(=O)O)cc1,10µM,u,17.8µM[quencher],n[7.67 µM],14.1µM,x
CCCOc1ccccc1C(=O)N1CCCCC1CCN1CCCCC1 (stereo unspecified),x,n,n,x,n,x
